The nature of experiment [1]: inhibitors of TNFa-induced NFkB p65 translocation, primary screen, imaging, HUVEC, MLSMR starter and 10KST1 sets (AID 438;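 active = inhibition above 20% together with a positive visual image hit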;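 note: compound added about 3h40 before a 20 min TNFalpha stimulation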;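 for inhibition: signal is the nuclear over cytoplasmic p65 intensity ratio per well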). The settings on record: HUVEC TNFa-induced p65 nuclear translocation; cell count: measured here: nuclei count (cytotoxicity indicator), at 2.08 µM; inhibition: at 2 µM, stronger effect = higher value, 0% TNFa-plus-vehicle, 100% no-TNFa wells.
Experiment [2] can be described thus: reduction of polyQ htt aggregates in cells – imaging, exon1htt(103Q)mCFP cells, high-content imaging, primary screen (AID 483;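 active = visual image review flags a hit and inhibition of aggregation exceeds 20%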;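 note: compound exposure lasted 3 days before fixation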;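 for nuclei count: percent of the per-plate median nuclei count of sample wells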). Conditions: exon1htt(103Q)mCFP cell line, aggregate imaging, at 2 µM; inhibition of aggregation: stronger effect = higher value; nuclei count: measured here: cell count, toxicity.
Experiment [3] is described as follows: endothelial E-selectin expression blockers – imaging, HUVEC, immunofluorescence, MLSMR starter and 10KST1 sets, primary screen (AID 487).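 For inhibition: signal is fraction of cell area covered by stained E-selectin grains.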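 For nuclei count: 100% = median nuclei count of all wells on the same plate.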 The settings on record: HUVEC TNFalpha-induced E-selectin immunofluorescence imaging, at 2 µM; inhibition: stronger effect = higher value; nuclei count: measured here: cell number, toxicity.
In experiment [4] the target is Voltage-gated potassium channel subunit beta-2 (Rattus norvegicus) (UniProt P62483). Kind of experiment: inhibitors of rat Kvbeta2 reductase activity – biochemical, NADPH fluorescence, primary screen (AID 622;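 active = fluorescence slope higher than the sample average by over 3 SD, cut at about -0.22 in these data, passing the limit was not always enough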;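 note: slope of raw intensity against log time taken from 70 to 1610 s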). The settings on record: recombinant KvBeta, 4-cyanobenzaldehyde reduction, at 10 µM, stronger effect = higher value.
The target is the same in experiment [5]. Kind of experiment: enhancers of rat Kvbeta2 NADPH turnover – biochemical, NADPH fluorescence, primary screen (AID 623;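 active = NADPH fluorescence slope more negative than the mean of all samples by about 3 SD, 99.7% confidence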;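 note: fluorescence intensity change per second fitted from 20 to 320 s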). Conditions: Recombinant KvBeta, NADPH fluorescence decrease slope, 10 min; at 10 µM; stronger effect = lower value.
Experiment [6] addresses Alpha-2C adrenergic receptor (Homo sapiens) (UniProt P18825). Kind of experiment: compounds altering alpha2C-coupled GIRK flux – cell-based, HEK293 alpha2C/GIRK1/2, thallium flux, primary screen (AID 624;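 active = fluorescence slope after compound addition differing from the mean of all screened samples at 99.7% confidence, in either direction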;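 note: slope of fluorescence ratio to pre-addition baseline per second over 15 to 24 s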). Conditions: thallium flux BTC fluorescence, at 10 µM, actives lie on both sides.
Experiment [7] can be described thus: blockers of RIG-like receptor reporter activation – cell-based, Sendai virus stimulus, luciferase, 10K MLSCN set, TLR/RLR signaling modifier project, primary screen (AID 602276;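 active = inhibition at or above 50% at 10 µM; inactive = inhibition below 50%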;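 note: firefly luciferase from ISG56 promoter only with Renilla not read in this screen; 0% = Sendai virus plus DMSO and 100% = medium plus DMSO without virus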). The settings on record: HEK293 RL24 IRF3 luciferase reporter, at 10 µM, stronger effect = higher value.
Experiment [8] in a line: TLR3 IRF3 reporter activation blockers – cell-based, poly I:C stimulus, luciferase, 10K MLSCN set, primary screen (AID 602277;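 active = inhibition of the reporter signal at or above 50%; inactive = inhibition below 50%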). The settings on record: HEK293-TLR3 RL24 IRF3 luciferase reporter, at 10 µM, stronger effect = higher value.

Active and inactive are the calls of the source.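 Rule for the calls, unless noted: active = visually confirmed hit in the image check and inhibition above 20%; inconclusive = visually confirmed hit but inhibition not above 20%; inactive = no visual hit in the image check.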

Chain of Voltage-gated potassium channel subunit beta-2 (Rattus norvegicus) (P62483 whole entry, looked up): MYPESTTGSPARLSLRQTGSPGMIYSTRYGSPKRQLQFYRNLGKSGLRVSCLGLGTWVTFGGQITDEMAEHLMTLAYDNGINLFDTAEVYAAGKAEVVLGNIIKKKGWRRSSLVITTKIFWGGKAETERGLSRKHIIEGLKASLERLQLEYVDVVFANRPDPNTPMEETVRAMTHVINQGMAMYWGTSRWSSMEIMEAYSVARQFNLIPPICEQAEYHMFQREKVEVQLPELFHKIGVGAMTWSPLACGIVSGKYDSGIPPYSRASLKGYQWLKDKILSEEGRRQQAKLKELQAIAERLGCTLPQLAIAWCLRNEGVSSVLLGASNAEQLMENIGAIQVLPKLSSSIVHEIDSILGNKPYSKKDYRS
Chain of Alpha-2C adrenergic receptor (Homo sapiens) (P18825 whole entry, looked up): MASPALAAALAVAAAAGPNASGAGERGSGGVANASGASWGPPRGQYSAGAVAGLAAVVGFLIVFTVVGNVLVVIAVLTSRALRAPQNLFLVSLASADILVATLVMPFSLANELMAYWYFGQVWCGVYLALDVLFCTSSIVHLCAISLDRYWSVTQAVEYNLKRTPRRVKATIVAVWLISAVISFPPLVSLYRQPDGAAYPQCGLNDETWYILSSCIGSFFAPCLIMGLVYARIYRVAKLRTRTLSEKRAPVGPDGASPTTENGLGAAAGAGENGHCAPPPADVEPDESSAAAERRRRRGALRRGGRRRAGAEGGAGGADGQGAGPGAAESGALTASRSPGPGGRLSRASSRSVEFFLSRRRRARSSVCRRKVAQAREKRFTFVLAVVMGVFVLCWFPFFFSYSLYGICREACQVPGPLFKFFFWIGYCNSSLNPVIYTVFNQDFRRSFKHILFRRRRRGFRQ

Regarding `COc1ccc(S(=O)(=O)N2CCCC(C(=O)NCc3ccccn3)C2)cc1` (centres undefined), the cell count in experiment [1] was determined as 291. Further, the inhibition in experiment [1] was -2.2% (inactive); in experiment [3], 1.9% (inactive); in experiment [7], 12.7% (inactive); in experiment [8] it was 35.6% (inactive). For the same compound, the inhibition of aggregation in experiment [2] was 8.2% (inactive). In addition, the nuclei count was found to be 72.3% in experiment [2] and 76.8% in experiment [3]. Moreover, the fluorescence slope in experiment [4] is -0.477 (inactive). Moreover, the NADPH fluorescence slope in experiment [5] was -2.4e-05 (inactive). Moreover, the slope in experiment [6] was 0.00625 (inactive).
In the case of `COc1ccc(Cn2nnnc2CN2CCOCC2)cc1`, the cell count in experiment [1] amounted to 476. Moreover, the inhibition is 2.5% (inactive) in experiment [1], 1% (inactive) in experiment [3], 16.9% (inactive) in experiment [7] and 15.2% (inactive) in experiment [8]. Besides, the inhibition of aggregation in experiment [2] is -2.3% (inactive). In addition, the nuclei count in experiment [2] was 108%; in experiment [3], 97.7%. In addition, the fluorescence slope in experiment [4] is -0.441 (inactive). The NADPH fluorescence slope in experiment [5] was 1.6e-05 (inactive). The slope in experiment [6] was 0.00479 (inactive).
As for `COc1ccc(OC)c(NC(=O)C2C3CC4OC(=O)C2C4C3)c1` (centres undefined), the cell count in experiment [1] was 318. For the same compound, the inhibition in experiment [1] is -5.7% (inactive); in experiment [3], -119% (inactive); in experiment [7] it was 13.4% (inactive); in experiment [8], 18.6% (inactive). Besides, in experiment [2], the inhibition of aggregation was 6.4% (inactive). The nuclei count is 117% in experiment [2] and 114% in experiment [3]. The fluorescence slope in experiment [4] is -0.322 (inactive). The NADPH fluorescence slope in experiment [5] is -5.4e-05 (inactive). For the same compound, the slope in experiment [6] is 0.0056 (inactive).
On to `O=C(CCN1C(=O)COc2ccccc21)N1CCN(c2ccccn2)CC1`, for which the cell count in experiment [1] came out at 690. Also, the inhibition in experiment [1] is -8.6% (inactive); in experiment [3] it was -176% (inactive); in experiment [7], 10.4% (inactive); in experiment [8], 14.6% (inactive). Besides, the inhibition of aggregation in experiment [2] is -0.4% (inactive). The nuclei count in experiment [2] was 101%; in experiment [3], 132%. In experiment [4], the fluorescence slope is -0.591 (inactive). Further, in experiment [5], the NADPH fluorescence slope is 5.1e-07 (inactive). Further, the slope in experiment [6] is 0.00618 (inactive).
With `Cc1cc(Br)ccc1NC(=O)CNC(=O)CSc1n[nH]c(N)n1`, in experiment [1], the cell count was found to be 390. Moreover, the inhibition is -12.1% (inactive) in experiment [1], -25.1% (inactive) in experiment [3], 13.4% (inactive) in experiment [7] and 37.1% (inactive) in experiment [8]. For the same compound, the inhibition of aggregation in experiment [2] is -13.4% (inactive). Besides, the nuclei count worked out at 74.3% in experiment [2] and 115% in experiment [3]. Moreover, the fluorescence slope in experiment [4] was -0.58 (inactive). Also, the NADPH fluorescence slope in experiment [5] is -3.3e-05 (inactive). In addition, in experiment [6], the slope was 0.00679 (inactive).
As for `CCn1c(NC(=O)c2cccc(Cn3cc(Cl)cn3)c2)nc2ccccc21`, the cell count in experiment [1] came to 598. The inhibition is 4% (inactive) in experiment [1], -45.1% (inactive) in experiment [3], -3.99% (inactive) in experiment [7] and -9.89% (inactive) in experiment [8]. Moreover, the inhibition of aggregation in experiment [2] is 13.3% (inactive). Further, the nuclei count in experiment [2] is 81.8%; in experiment [3], 110%. The fluorescence slope in experiment [4] was -0.506 (inactive). For the same compound, in experiment [5], the NADPH fluorescence slope was -5.4e-05 (inactive). In addition, in experiment [6], the slope is 0.0059 (inactive).
As for `CCOc1ccc(OCc2cccc(C(=O)N3CCCC3)c2)cc1`, in experiment [1], the cell count was determined as 488. Also, the inhibition is 0% (inactive) in experiment [1], 3.3% (inactive) in experiment [3], -43% (inactive) in experiment [7] and -105% (inactive) in experiment [8]. The inhibition of aggregation in experiment [2] was -4.9% (inactive). Moreover, the results for the nuclei count in experiment [2] and in experiment [3] were 103% and 106%, respectively. The fluorescence slope in experiment [4] is -0.423 (inactive). In addition, in experiment [5], the NADPH fluorescence slope is -3.1e-05 (inactive). In addition, in experiment [6], the slope is 0.00502 (inactive).
With `O=C(NCC1CCCO1)c1ccc(C(=O)NCC2CCCO2)cc1` (centres undefined), in experiment [1], the cell count was 331. Further, the inhibition is 1.9% (inactive) in experiment [1], 52.3% (inactive) in experiment [3], 1.79% (inactive) in experiment [7] and 4.03% (inactive) in experiment [8]. Moreover, in experiment [2], the inhibition of aggregation is -3.7% (inactive). Moreover, the nuclei count turned out to be 101% in experiment [2] and 94.3% in experiment [3]. In addition, in experiment [4], the fluorescence slope was -0.332 (inactive). Moreover, the NADPH fluorescence slope in experiment [5] was -3.2e-05 (inactive). Besides, the slope in experiment [6] is 0.00518 (inactive).
As to `CCCCOCCCNC(=O)c1ccc(NC(C)=O)cc1`, the cell count in experiment [1] amounted to 416. Moreover, the inhibition in experiment [1] was -1.6% (inactive); in experiment [3], 8.8% (inactive); in experiment [7], -11% (inactive); in experiment [8] it was 3.52% (inactive). For the same compound, the inhibition of aggregation in experiment [2] is 1.3% (inactive). The nuclei count in experiment [2] was found to be 99.3%; in experiment [3], 115%. In addition, the fluorescence slope in experiment [4] was -0.45 (inactive). Moreover, the NADPH fluorescence slope in experiment [5] was 7.9e-06 (inactive). Moreover, the slope in experiment [6] was 0.00392 (inactive).
For the compound `Cc1ccc(NC(=O)CCC(=O)O)cc1F`, the cell count in experiment [1] worked out at 381. In addition, the inhibition in experiment [1] is 9.4% (inactive); in experiment [3] it was -10.9% (inactive); in experiment [7] it was 16.4% (inactive); in experiment [8], 24.4% (inactive). The inhibition of aggregation in experiment [2] was -13.4% (inactive). Besides, the results for the nuclei count in experiment [2] and in experiment [3] were 97.1% and 115%, respectively. Further, in experiment [4], the fluorescence slope is -0.508 (inactive). For the same compound, the NADPH fluorescence slope in experiment [5] is -7.1e-05 (inactive). The slope in experiment [6] was 0.00611 (inactive).
Consider `Cc1cccc2cc(CN(CCCO)C(=O)Nc3ccc(Cl)cc3)c(=O)[nH]c12`, for which the cell count in experiment [1] was 402. Moreover, the inhibition is 5.6% (inactive) in experiment [1], -307% (inactive) in experiment [3], 12.2% (inactive) in experiment [7] and -2.7% (inactive) in experiment [8]. Further, in experiment [2], the inhibition of aggregation was -13% (inactive). Also, the results for the nuclei count in experiment [2] and in experiment [3] were 117% and 156%, respectively. Besides, the fluorescence slope in experiment [4] is -0.646 (inactive). In experiment [5], the NADPH fluorescence slope was 1e-05 (inactive). For the same compound, in experiment [6], the slope was 0.00902 (inactive).
As to `O=C(CSc1nnc2ccccn12)NCCN1C(=O)CSC1=O`, the cell count in experiment [1] was 701. Besides, the inhibition was -2.8% (inactive) in experiment [1], -218% (inactive) in experiment [3], 7.75% (inactive) in experiment [7] and 2.81% (inactive) in experiment [8]. Besides, in experiment [2], the inhibition of aggregation is -2.4% (inactive). For the same compound, the figures for the nuclei count in experiment [2] and in experiment [3] were 94.1% and 130%, respectively. The fluorescence slope in experiment [4] is -0.608 (inactive). The NADPH fluorescence slope in experiment [5] is -5.5e-06 (inactive). For the same compound, the slope in experiment [6] was 0.00611 (inactive).
For `Cc1cccc2cc(C#N)c(SCCN3CCCCC3)nc12`, in experiment [1], the cell count is 413. Also, the inhibition in experiment [1] was -7.1% (inactive); in experiment [3], -46.6% (inactive); in experiment [7], 13.4% (inactive); in experiment [8] it was 99% (active). The inhibition of aggregation in experiment [2] is -42.5% (inactive). Further, the nuclei count in experiment [2] and in experiment [3] was 108% each time. Besides, the fluorescence slope in experiment [4] is -0.334 (inactive). Moreover, the NADPH fluorescence slope in experiment [5] is -4.3e-05 (inactive). For the same compound, the slope in experiment [6] is 0.00498 (inactive).
On to `N#Cc1cc2ccccc2nc1SCC(=O)Nc1ccccc1N1CCOCC1`, for which the cell count in experiment [1] is 448. Besides, the inhibition in experiment [1] is 13.7% (inactive); in experiment [3], -12.8% (inactive); in experiment [7], 9.6% (inactive); in experiment [8], 9.63% (inactive). In addition, in experiment [2], the inhibition of aggregation was 8.2% (inactive). The nuclei count in experiment [2] was found to be 100%; in experiment [3], 106%. The fluorescence slope in experiment [4] was -0.481 (inactive). Further, the NADPH fluorescence slope in experiment [5] is -2.6e-05 (inactive). Further, in experiment [6], the slope is 0.00662 (inactive).

Source of the values: PubChem BioAssay.
